Measured values reported in PubChem BioAssay (NCI).
This is part of a sample that, as a whole, favours compounds with a hit. Of some 83,000 tested, about 20% had one in any assay.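 Note: values are percent growth. 100 is the growth of untreated cells, values between 100 and 0 indicate rising inhibition; between -100 and 0 indicates cell death.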 Unmarked numbers belong to inactive results. The source made the active and inactive calls.

system: T-47D breast; assay: NCI-60 one-dose screen, 48 h (100 = growth as untreated, 0 = no growth, -100 = all killed); details: 10 µM unless noted
Method: Growth inhibition of the T-47D human tumor cell line is measured as a screen for anti-cancer activity. Cells are grown in 96 well plates and exposed to the test compound for 48 hours. Compounds are tested at a single concentration, which is 10^-5 M for most compounds. The reported endpoint is percent growth (GI% or GIPRCNT), where numbers from 0 - 100% represent growth inhibition, and numbers from -100% - 0 represent cell death. For example, a value of 40 represents 60% growth inhibition. A value of 0 means no net growth occurred over the course of the experiment. A value of -40 indicates 40% of cells at the beginning of the experiment died by the end of the experiment. A value of -100 means all cells are dead at the end of the experiment.
NCI-60 Human Tumor Cell Lines Screen was performed using the standard one-dose NCI protocol, which is described in more detail at https://dtp.cancer.gov/discovery_development/nci-60/default.htm.
Compounds with GIPRCNT values below 10 were considered active. Activity score was based on GIPRCNT using the following formula: […]
Score is 0 for GIPRCNT values of 100 or above, 50 for GIPRCNT values of 0, and 100 for GIPRCNT values of -100.

`CNCCCn1c2c(c3ccc(F)cc3c1=O)C(=O)c1cc(OC)cnc1-2` was tested, and the growth was -2.54% (active).
`O=C1C(=O)c2c(nc3ccc(Cl)cn23)-c2ccccc21` was tested, and the growth was -55.8% (active).
For `OC(c1cc(-c2cccc(Cl)c2)nc2ccccc12)C1CCCCN1` (stereo not given), the growth was -71.6% (active).
With `N#Cc1ncc(-c2ccc(C(F)(F)F)cc2)c(NC2CCCCCC2)n1` the growth was 7.65% (active).
For `O=C(Nc1nc2c(C(F)(F)F)cccc2s1)c1cc(Cl)ccc1O`, the growth was -1.67% (active).
With `COc1cnc2c(c1)C(=O)c1c-2n(CCCN2CCC(O)CC2)c(=O)c2cc(F)ccc12` the growth was -4.28% (active).
With `COC(=O)[C@H](Cc1cnc[nH]1)NC(=O)[C@@H](NC(=O)Nc1cc(C(F)(F)F)cc(C(F)(F)F)c1)C(C)C` the growth was -63.5% [100 µM] (active).
`CCNCCCn1c2c(c3ccc(F)cc3c1=O)C(=O)c1cc(OC)cnc1-2` was tested, and the growth was -10.8% (active).
In the case of `Cc1n(Cc2ccc3ccccc3c2)c2ccccc2[n+]1Cc1ccc2ccccc2c1`, the growth was -3.2% (active).

Going from `Cc1cc(Br)c(C)cc1Br` to `COc1c(Br)cc(C(c2cc(Br)c(OC)c(Br)c2)c2ccccc2C(=O)O)cc1Br`, the growth rises from 92.5% to 93.6%.

Going from `CCc1ccc(-c2nc(SCC(=O)NC3CCCCC3)n[nH]2)cc1` to `CCSc1nc(-c2ccc(F)cc2)c(C#N)c(=O)[nH]1`, the growth rises from 81.7% to 120%.

First: CCOc1nc(-c2ccco2)n2nc(-c3ccco3)cc2n1
Second: COc1ccc2c(c1)sc1nc(-c3ccc(N(C)C)cc3)cn12
The growth of the first is higher: 84% for the first, 68.7% for the second.

Compared with `Nc1nc2c(c(=O)[nH]1)C1(C(=O)Nc3ccccc31)c1c(nc(N)[nH]c1=O)N2`, `CC1C(=O)NC2=Nc3ccccc3C(=O)NN21` (stereo not given) is lower in growth: 92.3% for the first, 81.4% for the second.

Going from `CC(C)N(Cc1ccccc1)c1c(Cl)ssc1=O` to `CCC(=O)Nc1cc2c(cc1Cl)-c1ccccc1C2`, the growth falls from 98.9% to 85.2%.

Compared with `COc1ccc2c(c1)[n+](=O)c(C(=O)/C=C/c1cc(OC)c(OC)c(OC)c1)c(C)n2[O-]`, `COc1cc(-c2nc3sc4c(c3c(=O)[nH]2)CCCCCC4)cc(OC)c1OC` is lower in growth: 60.1% for the first, 32.8% for the second.

Going from `O=C(Nc1ccccc1)P(=O)(O)c1ccccc1` to `O=C(/C=C(\Nc1ccccc1)c1ccccc1)c1cn(-c2ccc([N+](=O)[O-])cc2)nn1`, the growth falls from 113% to 96.4%.

First: COc1cccc(CCN2C(=O)CCC3=C2CCC3=O)c1
Second: COc1ccc2c(c1)CC/C(=C\c1ccc(OCC(=O)Nc3nc4ccccc4s3)cc1)C2=O
The growth of the first is higher: 102% for the first, 88.3% for the second.

Compared with `COc1ccc(C2CC(c3ccc(Nc4ccnc5cc(Cl)ccc45)cc3)=NN2C(C)=O)cc1` (stereo not given), `CC(=O)N1N=C(c2ccc(Cl)cc2)CC1c1c(C)nn(-c2ccccc2)c1N(C)Cc1ccccc1` (stereo not given) is higher in growth: 40% for the first, 59.6% for the second.

Going from `CC1=C([Se]CC(OC(=O)[C@@H](CSSC(C)(C)C)NC(=O)C(C)(C)C)C(=O)NCCCCCC(=O)OCc2ccccc2)C(=O)c2ccccc2C1=O` (stereo not given in full) to `CCOC(=O)CNC(=O)C1(NC(=O)CNC(=O)OCc2ccccc2)CCCC1`, the growth rises from 17.9% to 107%.

First: CC(C)Cn1cnc2c(NCn3nc(-c4cc(Cl)cc(Cl)c4Cl)n(/N=C/c4ccc(Cl)cc4)c3=S)nc3ccccc3c21
Second: Clc1ccc(C2c3ccccc3-c3nccn32)c(Cl)c1 (stereo not given)
The growth of the first is higher: 71.3% for the first, 56.2% for the second.

Going from `O=C(/C=C/c1ccc([N+](=O)[O-])cc1)c1ccc2c3c(cccc13)CC2` to `O=C1/C(=C/c2ccc(F)cc2)Cc2ccccc21`, the growth rises from 69.1% to 103%.

First: Cc1ccc(N/N=C(/C(=O)c2ccc(Cl)cc2)c2nc(C)cc(=O)[nH]2)cc1
Second: COc1ccc(C2=NN(C(C)=O)C(c3c(C)nn(-c4ccccc4)c3N3CCOCC3)C2)cc1 (stereo not given)
The growth of the first is lower: 88.3% for the first, 93.3% for the second.

Going from `CC(C)Sc1nc(Cl)c(C#N)c(-c2ccc(F)cc2)n1` to `N#Cc1c(NC(=O)c2ccco2)[n+]([O-])c2cc(Cl)c(Cl)cc2[n+]1[O-]`, the growth rises from 98.1% to 112%.

First: CC(=O)[C@H]1CC[C@H]2[C@@H]3C[C@H](C)C4=CC(=O)CC[C@]4(C)[C@H]3C(=O)C[C@]12C
Second: CC[C@@H](C)/C=C(C)/C=C/C(=O)c1c(O)c(-c2ccc(O)cc2)cn(OC2CC(=O)CCC(C)OC(=O)CC2O)c1=O (stereo not given in full)
The growth of the first is higher: 87.5% for the first, 25.8% for the second.

For `COc1ccc(Oc2ccccc2NC(=O)CNC(=O)c2cccc3ccccc23)cc1`, the growth was 41.6% [5 µM].
